In PubChem BioAssay (NCATS) one finds max response, outcome and Potency data, which are given here for 19 compounds.

Several values for one entry are separate records, joined by “and”; a condition that tells them apart may be missing. Equal values may be shown once. Inconclusive results are not listed. Unmarked numbers belong to inactive results. Activity calls are given as the source filed them. Calls come from the whole dose curve; as a rule, active = well fitted inhibition curve with a large enough effect; inconclusive = small, poorly fitted or top-dose-only effect; inactive = flat fitted curve, though single readings scatter.

One assay concerns CRL-7250. The assay can be described thus: Cytotoxic Profiling of Annotated Libraries Using Quantitative High-Throughput Screening (AID 1296008). For max response: % is set by controls: 0 for no effect and ±100 for the full control effect. Note: potency is the fitted concentration of half-maximal effect. Particulars: Five cell lines viability, CellTiter-Glo ATP luminescence, 48-72 h; max response: hits give low values. An outline of the steps:
(§1)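 Compounds were pin-transferred onto cells and incubated 48 or 72 hr at 37 degree Celsius, 95% humidity. CellTiter-Glo was added, plates sat 10 min at room temperature, then ATP-coupled luminescence was imaged as the viability read-out.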
A general note: ATP-based viability assays read luminescence as a measure of living cells.

A further assay concerns HEK293. The assay is described as above. Particulars: Five cell lines viability, CellTiter-Glo ATP luminescence, 48-72 h; max response: hits give low values. An outline of the steps:
as §1

The subject of assay [1] is HaCat. The assay is described as above. As to conditions: Five cell lines viability, CellTiter-Glo ATP luminescence, 48-72 h; max response: hits give low values. Summed up: as §1
The subject of the next assay is KB-3-1. The assay is described as above. As to conditions: Five cell lines viability, CellTiter-Glo ATP luminescence, 48-72 h; max response: hits give low values. An outline of the steps: as §1
Another assay relates to NIH3T3. The assay is described as above. As to conditions: Five cell lines viability, CellTiter-Glo ATP luminescence, 48-72 h; max response: hits give low values. An outline of the steps:
as §1

Assay [2] concerns HACAT. The assay can be described thus: qHTS assay to identify novel small-molecules to repurpose for Merkel cell carcinoma treatment (AID 1296009). As to conditions: MCC and control cell lines, CellTiter-Glo viability, 72 h; series mostly up to 44.8 µM. An outline of the steps:
(§2)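 Viability readout: ATP luminescence (CellTiter-Glo) after 72 hr drug exposure at 37 degree celsius. Dose-response format was 8 points for NPC and 11 points for MIPE; data normalized to in-plate controls.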
(In qHTS, concentration-response curves come from the screen itself.)

A further assay deals with HEK293T. The assay is described as above. Particulars: MCC and control cell lines, CellTiter-Glo viability, 72 h; at 44.8 µM (top of the series) unless noted. Summed up:
as §2
Note: nearly all actives have a fitted effect of over 60% in size.

Turning to `COc1cc(C(=O)OC[C@H]2O[C@@H](Oc3ccccc3/C=C/C(=O)O)[C@H](O)[C@@H](O)[C@@H]2O)cc(OC)c1OC`, the max response in the assay on CRL-7250 is -2.66%; in the assay with HEK293 it was -0.285%; in the assay with KB-3-1 it was 5.09%; with NIH3T3, 0.074%. Moreover, the outcome in the assay with HaCat [1] was inactive. Also, the Potency entry in the assay on HACAT [2] was “inactive”.
As for `CC(=O)C1=CCC2C3CCC4CC(O[C@@H]5O[C@H](CO)[C@@H](O[C@@H]6O[C@@H](C)[C@H](O)[C@@H](O)[C@H]6O)[C@H](O)[C@H]5O[C@@H]5O[C@H](CO)[C@@H](O)[C@H](O)[C@H]5O)CCC4(C)C3CCC12C` (stereo not given in full), the max response was -10.3% in the assay with CRL-7250, -11.1% with HEK293, -22.8% in the assay with HaCat [1] and -4.06% with NIH3T3. Moreover, in the assay with KB-3-1, the compound was called inactive.
For the compound `C=CC(C)(C)c1[nH]c2ccccc2c1C[C@@H]1NC(=O)[C@H](Cc2c[nH]c3ccccc23)NC1=O`, the max response was 3.43% in the assay on CRL-7250; -1.95% with HEK293; -3.54% in the assay with HaCat [1]; 3.66% with KB-3-1; 0.0013% with NIH3T3.
In the case of `CC(=O)O[C@H]1[C@@H](O)[C@H](O[C@H]2[C@@H]3C=CO[C@@H](O[C@H]4O[C@@H](CO)[C@H](O)[C@@H](O)[C@@H]4O)[C@@H]3[C@@]3(CO)O[C@@H]23)O[C@@H](C)[C@@H]1OC(=O)/C=C/c1ccccc1`, the max response in the assay with CRL-7250 is -1.67%; with HEK293, 4.7%; in the assay with HaCat [1] it was -2.99%; in the assay with NIH3T3, -6.79%. Besides, the result in the assay on KB-3-1 was inactive.
On to `C=C1C(=O)O[C@@H]2C[C@H](C)[C@@]3(O)C=C(C(C)=O)[C@]4(CC3C[C@H]12)C(=O)O[C@H]1C[C@@H](C)C(CCC(C)=O)=CC[C@H]14` (stereo not given in full), for which the outcome in the assay on CRL-7250 and in the assay on KB-3-1 was inactive. Moreover, the max response with HEK293 was -5.38%; with HaCat [1], -0.117%; in the assay on NIH3T3, -0.126%.
On to `COc1ncc2cc(C(=O)Nc3cc(C(=O)NCc4cccc(Cl)c4)ccc3Cl)c(=O)[nH]c2n1`, for which the compound was classed as inactive in the assay on CRL-7250 and with HaCat [1]. Moreover, the max response is -14.6% with HEK293 and -0.237% in the assay with NIH3T3. Moreover, in the assay with KB-3-1, the Potency is 4.11 µM (active). In addition, the Potency entry in the assay with HACAT [2] was “inactive”.
Take `O=C1C=CC2OC(c3ccccc3)C(O)C2O1` (stereo not given): the max response in the assay with CRL-7250 was -15.8%; in the assay with KB-3-1, -14.2%. The Potency with HEK293 is 23.1 µM (active). For the same compound, in the assay on HaCat [1], the result was inactive. Also, the Potency entry in the assay on HACAT [2] was “inactive”.
Take `C/C=C/C1=CC2=C(CO1)C(=O)C(C)(O)C(OC(=O)c1c(C)cc(OC)cc1O)C2` (stereo not given): the values for the max response with CRL-7250, in the assay with KB-3-1 and with NIH3T3 were -7.89%, 3.88% and -6.89%, respectively. In the assay on HEK293, the Potency is 11.4 µM (active). Also, in the assay on HaCat [1], the outcome was inactive. Also, the Potency entry with HACAT [2] is “inactive”.
On to `Cc1ccc(-c2c(C(=O)CF)n(CCCO)c3ncnc(N)c23)cc1`, for which the max response is -0.58% in the assay on CRL-7250, 4.6% in the assay with HaCat [1] and 4.56% with KB-3-1. For the same compound, the result with HEK293 and with HEK293T was inactive.
As to `CC1CCCCN1S(=O)(=O)c1ccc(N2CCCC2=O)cc1` (stereo not given), the max response is -8.63% in the assay with CRL-7250, -10.9% with HaCat [1] and -2.83% in the assay on KB-3-1. For the same compound, the outcome with HEK293 and in the assay on HEK293T was inactive.
Take `Cc1nc2ccc(Oc3ccc(F)cc3)cc2c(=O)n1C[C@H]1CCCN(C(C)C)C1`: the max response in the assay on CRL-7250 is -2.55%; in the assay with HEK293, -15.9%; with KB-3-1, 5.64%. For the same compound, the compound was classed as inactive in the assay on HaCat [1]. Also, in the assay on HACAT [2], the Potency result is “inactive”.
As to `COc1ccc2[nH]c3c(-c4cccc5ccccc45)nccc3c2c1`, the Potency in the assay on CRL-7250 was 1.16 µM (active); with HEK293, 1.3 µM (active); in the assay on KB-3-1, 0.82 µM (active). Besides, the compound was classed as inactive in the assay with HaCat [1]. Besides, the Potency result with HACAT [2] is “inactive”.
Consider `CC(C)[C@@H](CS(=O)(=O)C(C)C)N1C(=O)[C@@](C)(CC(=O)O)C[C@H](c2cccc(Cl)c2)[C@H]1c1ccc(Cl)cc1`, for which the Potency is 5.8 µM (active) and 1.86 µM (active) in the assay on CRL-7250; 16.6 µM (active) in the assay with HEK293; 6.51 µM (active) and 7.41 µM (active) in the assay on NIH3T3. In the assay with HaCat [1], the max response is -29%.
As to `CCOC(=O)c1sc(NC(=O)[C@H](C(C)C)n2c(=O)[nH]c3ccccc3c2=O)nc1C`, the result in the assay with CRL-7250 and in the assay with HaCat [1] was inactive. Moreover, the values for the max response in the assay on HEK293 and in the assay with KB-3-1 were -9.44% and 8.45%, respectively. For the same compound, the Potency entry in the assay with HACAT [2] was “inactive”.
On to `Cc1cccc(-c2[nH]c(Cc3cccc(C(N)=O)c3)nc2-c2ccc3nccnc3c2)n1`, for which the max response in the assay with CRL-7250 is 4.2%; in the assay with KB-3-1 it was -5.51%. Also, the compound was classed as inactive in the assay on HEK293, with HaCat [1] and with HEK293T. The Potency entry in the assay on HACAT [2] was “inactive”.
With `COc1cc2c(c(OC)c1CC=C(C)C)C[C@H](c1ccc(O)cc1O)CO2`, the max response in the assay on CRL-7250 is -5.34%; with HEK293, 0.883%; in the assay with NIH3T3, 0.487%. Moreover, the compound was classed as inactive in the assay on HaCat [1] and with KB-3-1. The Potency entry in the assay on HACAT [2] is “inactive”.
Regarding `O=C(Nc1nc2ccccc2n1CCc1ccccc1)c1ccccc1`, the max response is 1.35% in the assay on CRL-7250, -110% in the assay with HEK293, 5.59% in the assay with KB-3-1 and -1.28% in the assay with NIH3T3. The call in the assay on HaCat [1] was inactive. Besides, the Potency entry in the assay with HACAT [2] is “inactive”.
For `COc1cc(/C=C/C=O)cc(OC)c1O[C@@H]1O[C@H](CO)[C@@H](O)[C@H](O)[C@H]1O`, the max response is -11.6% with CRL-7250, -3.11% with HEK293 and -71.2% in the assay with NIH3T3. Also, the compound was classed as inactive with HaCat [1] and in the assay on KB-3-1. Moreover, in the assay on HACAT [2], the Potency result is “inactive”.
As to `CN1CCN(c2ccc(C(=O)Nc3n[nH]c4ccc(Cc5cc(F)cc(F)c5)cc34)c(NC3CCOCC3)c2)CC1`, the Potency in the assay with CRL-7250 is 20.9 µM (active); with HEK293 it was 7.41 µM (active); with HaCat [1] it was 18.4 µM (active) and 14.8 µM (active); in the assay with NIH3T3, 10.5 µM (active).
